# According to PubChem BioAssay (Tox21):
# Several values for one entry are separate records, joined by “and”; a condition that tells them apart may be missing. Equal entries are not always repeated. Results filed as inconclusive are left out. Where a call stands in place of a potency, no number is given. Some structures have more than one record in an assay (separate samples or runs), and their calls can disagree. Activity calls are given as the source filed them. The call rests on the fitted dose curve; in most records, active means well fitted curve in the direction sought with a large enough effect in the repeat runs; inconclusive means weak or mixed curves; inactive means no such curve, though single readings can be large; an effect the other way counts as inactive or inconclusive.
# Key:
# [1] = Human pregnane X receptor (PXR) small molecule agonists, qHTS cell viability counter screen (AID 1346977); settings: PXR-Luc HepG2 viability, CellTiter-Fluor, 24 h; series mostly up to 92.4 µM; further: nearly all actives have a fitted effect of over 50% in size; further: potency means the concentration at half of the fitted maximal effect
# Procedure, shortened: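 Viability counter screen: CellTiter-Fluor signal in PXR-Luc HepG2 cells, 24hr compound exposure, 37C, 5% CO2.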
# [2] = Caspase-3/7 induction in HepG2 cells by small molecules, qHTS assay (AID 1346978); settings: HepG2 caspase-3/7 activation, Caspase-Glo luminescence, 17 h; series mostly up to 92.4 µM; further: nearly all actives have a fitted effect of over 15% in size; further: potency means the concentration at half of the fitted maximal effect
# Procedure, shortened: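 Caspase-3/7 induction was measured by Caspase-Glo 3/7 luminescence (30 min, room temperature) after a 17 hr compound exposure of wild-type HepG2 cells seeded at 2,000 per well and pre-incubated 5 hr.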
# [3] = Caspase-3/7 induction in CHO-K1 cells by small molecules, qHTS cell viability counter screen (AID 1346979); settings: CellTiter-Fluor fluorescence, 17 h; series mostly up to 92.4 µM; further: nearly all actives have a fitted effect of over 35% in size; further: potency means the concentration at half of the fitted maximal effect
# Procedure, shortened: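 Viability readout by fluorescence (CellTiter-Fluor) on wild-type CHO-K1 cells exposed for 16hr at 37C and 5% CO2 to compounds delivered in DMSO; reagent incubated 1hr before reading.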
# [4] = Caspase-3/7 induction in CHO-K1 cells by small molecules, qHTS assay (AID 1346980); settings: CHO-K1 caspase-3/7 induction, Caspase-Glo luminescence, 17 h; series mostly up to 92.4 µM; further: nearly all actives have a fitted effect of over 15% in size; further: potency means the concentration at half of the fitted maximal effect
# Procedure, shortened: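 Luminescent Caspase-Glo 3/7 read (30min, room temperature) quantified apoptosis induction. Cells were wild-type CHO-K1, treated with compound for 17hr at 37 C and 5% CO2.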
# [5] = Caspase-3/7 induction in HepG2 cells by small molecules, qHTS cell viability counter screen (AID 1346981); settings: CellTiter-Fluor fluorescence, 17 h; series mostly up to 92.4 µM; further: nearly all actives have a fitted effect of over 30% in size; further: potency means the concentration at half of the fitted maximal effect
# Procedure, shortened: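 HepG2, WT, 2,000 cells/well; 5 hr pre-incubation 37 C/5% CO2; compound pin-transferred from DMSO; 16 hr exposure; CellTiter-Fluor, 1 hr; fluorescence read.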
# [6] = target: Cytochrome P450 2D6 (Homo sapiens) (UniProt P10635); test: Cytochrome P450 Family 2 Subfamily D Member 6 (CYP2D6) small molecule antagonists: luciferase reporter qHTS assay (AID 1671196); settings: P450-Glo CYP2D6 enzyme assay, luciferin luminescence, 1 h; series mostly up to 115 µM; further: nearly all actives have a fitted effect of over 50% in size; further: potency means the concentration at half of the fitted maximal effect
# Procedure, shortened: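 Read-out is luminescence from luciferin formed by CYP2D6 turnover of a proluciferin substrate, recorded as relative luminescence units. Reactions ran 1 h at room temperature after NADPH regeneration solution was added.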
# [7] = target: Nuclear receptor subfamily 1 group I member 2 (Homo sapiens) (UniProt O75469); test: CYP3A4 induction through human pregnane X receptor (PXR) by small molecules, qHTS assay (AID 1346984); settings: DPX-2 HepG2 PXR, CYP3A4-luciferin luminescence, 24 h; series mostly up to 46.1 µM; further: nearly all actives have a fitted effect of over 40% in size
# Procedure, shortened: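 Luminescence readout: luciferase signal after One-Glo (30 min, room temperature), following 3 h at 37C with 3uM final Luciferin-IPA P450 substrate. Cells were DPX-2 (HepG2, PXR/CYP3A4-luc co-transfected) dosed for 24 h.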
# [8] = target: Nuclear receptor subfamily 1 group I member 2 (Homo sapiens) (UniProt O75469); test: Human pregnane X receptor (PXR) activation by small molecules, qHTS assay (AID 1346985); settings: DPX-2 HepG2 CYP3A4-luciferase, 24 h; series mostly up to 38.3 µM; further: nearly all actives have a fitted effect of over 40% in size
# Procedure, shortened: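 DPX-2 cells (HepG2 co-transfected with a PXR response element and a CYP3A4-promoter luciferase construct) were seeded at 2,000 per well, rested 5 hr at 37C, then exposed to DMSO-dissolved compounds for 24 hr. Activation was read as luciferase luminescence.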
# [9] = target: Nuclear receptor subfamily 1 group I member 2 (Homo sapiens) (UniProt O75469); test: Human pregnane X receptor (PXR) small molecule agonists, qHTS assay (AID 1346982); settings: PXR-Luc HepG2, CYP3A4 luciferase reporter, 24 h; series mostly up to 92.4 µM; further: nearly all actives have a fitted effect of over 35% in size; further: potency means the concentration at half of the fitted maximal effect
# Procedure, shortened: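 Luciferase signal from ONE-Glo (30 min, room temperature) measured activation of hPXR-driven CYP3A4 reporter expression in PXR-Luc HepG2 cells treated with compounds for 24 hr at 37 C.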
# Chain of Nuclear receptor subfamily 1 group I member 2 (Homo sapiens) (O75469 whole entry, looked up): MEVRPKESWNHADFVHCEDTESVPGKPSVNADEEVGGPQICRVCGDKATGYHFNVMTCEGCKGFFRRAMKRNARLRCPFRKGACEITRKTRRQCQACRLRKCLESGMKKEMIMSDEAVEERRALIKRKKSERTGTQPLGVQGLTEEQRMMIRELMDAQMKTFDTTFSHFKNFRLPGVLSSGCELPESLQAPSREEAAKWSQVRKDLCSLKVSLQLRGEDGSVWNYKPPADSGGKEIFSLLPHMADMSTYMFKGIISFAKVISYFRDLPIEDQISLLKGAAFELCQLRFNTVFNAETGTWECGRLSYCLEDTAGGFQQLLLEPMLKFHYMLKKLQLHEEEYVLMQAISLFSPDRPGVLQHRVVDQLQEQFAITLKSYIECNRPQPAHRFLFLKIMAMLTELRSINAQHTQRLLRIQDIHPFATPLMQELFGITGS
# Chain of Cytochrome P450 2D6 (Homo sapiens) (P10635 whole entry, looked up): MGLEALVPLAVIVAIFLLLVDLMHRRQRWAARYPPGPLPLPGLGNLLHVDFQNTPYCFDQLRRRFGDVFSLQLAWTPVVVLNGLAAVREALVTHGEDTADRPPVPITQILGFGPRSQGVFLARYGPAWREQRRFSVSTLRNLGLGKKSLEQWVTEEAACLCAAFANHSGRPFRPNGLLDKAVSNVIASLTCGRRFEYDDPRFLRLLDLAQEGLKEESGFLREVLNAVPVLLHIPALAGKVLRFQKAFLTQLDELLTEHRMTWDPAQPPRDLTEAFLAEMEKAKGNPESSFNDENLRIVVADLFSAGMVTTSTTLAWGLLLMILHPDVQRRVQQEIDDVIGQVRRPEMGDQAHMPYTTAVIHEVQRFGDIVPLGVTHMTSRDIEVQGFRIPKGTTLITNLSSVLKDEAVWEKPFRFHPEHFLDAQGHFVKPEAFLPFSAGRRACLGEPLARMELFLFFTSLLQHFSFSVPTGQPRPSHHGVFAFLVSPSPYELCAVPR
smiles,measurement,setting,value
CCCCCCOC(=O)C(C)CC (stereo not drawn),Potency,[1],inactive
same,Potency,[2],inactive
same,Potency,[3],inactive
same,Potency,[4],inactive
same,Potency,[5],inactive
same,Potency,[6],inactive
C#C[C@]1(O)CC[C@H]2[C@@H]3[C@H](C)CC4=C(CCC(=O)C4)[C@H]3CC[C@@]21C,Potency,[1],inactive
same,Potency,[2],inactive
same,Potency,[4],inactive
same,Potency,[5],inactive
same,Potency,[7],inactive
same,Potency,[8],inactive
same,Potency,[6],inactive
CCC(C)(CCC(C)C)C(=O)[O][Sn]([CH3])([CH3])[O]C(=O)C(C)(CC)CCC(C)C (stereo not drawn),Potency,[1],inactive
same,Potency,[2],inactive
same,Potency,[4],inactive
same,Potency,[5],inactive
same,Potency,[6],inactive
Fc1ccc(C(c2ccc(F)cc2)N2CCNCC2)cc1,Potency,[1],inactive
same,Potency,[2],inactive
same,Potency,[3],inactive
same,Potency,[4],inactive
same,Potency,[5],inactive
same,Potency,[6],2.19 µM (active)
O=C(Oc1ccccc1)Oc1ccccc1,Potency,[1],inactive
same,Potency,[2],inactive
same,Potency,[3],inactive
same,Potency,[4],inactive
same,Potency,[5],inactive
same,Potency,[6],inactive
O=C(O)c1ccc2cc(C(=O)O)ccc2c1,Potency,[1],inactive
same,Potency,[2],inactive
same,Potency,[3],inactive
same,Potency,[4],inactive
same,Potency,[5],inactive
same,Potency,[6],inactive
COc1cccc(OC)c1C(=O)O,Potency,[1],inactive
same,Potency,[2],inactive
same,Potency,[3],inactive
same,Potency,[5],inactive
same,Potency,[9],inactive
same,Potency,[6],inactive
Cc1c(N)cccc1C(F)(F)F,Potency,[1],inactive
same,Potency,[2],inactive
same,Potency,[3],inactive
same,Potency,[4],inactive
same,Potency,[5],inactive
same,Potency,[6],inactive
[Cl][Pt-2]([Cl])([Cl])[Cl],Potency,[1],inactive
same,Potency,[2],inactive
same,Potency,[4],inactive
same,Potency,[5],inactive
same,Potency,[9],inactive
same,Potency,[6],40.1 µM (active)
O=C(O)c1cc(O)c2ccccc2c1O,Potency,[1],7.7 µM (active)
same,Potency,[2],inactive
same,Potency,[3],6.11 µM (active)
same,Potency,[4],inactive
same,Potency,[5],9.69 µM (active)
same,Potency,[6],35.6 µM (active)
O=C(O)c1cccc(C(F)(F)F)c1,Potency,[1],inactive
same,Potency,[2],inactive
same,Potency,[3],inactive
same,Potency,[4],inactive
same,Potency,[5],inactive
same,Potency,[6],inactive
C=CC(=O)OCCOC(=O)C=C,Potency,[1],inactive
same,Potency,[2],inactive
same,Potency,[4],inactive
same,Potency,[5],inactive
same,Potency,[9],inactive
same,Potency,[6],inactive
Nc1ccc(Oc2ccc(Cl)cc2)cc1,Potency,[1],inactive
same,Potency,[2],inactive
same,Potency,[4],inactive
same,Potency,[5],inactive
same,Potency,[9],33.6 µM (active)
same,Potency,[6],39.1 µM (active)
COc1cc2nc(N3CCN(C(=O)c4ccco4)CC3)nc(N)c2cc1OC,Potency,[1],11.6 µM (active)
same,caspase activation,[2],12.8% [at 19 µM] (inactive)
same,caspase-3/7 activation,[4],0.614% [at 19 µM] (inactive)
same,"activity change, negative = cytotoxicity",[5],-12% [at 19 µM] (inactive)
same,"activity change, negative = inhibition",[6],-17.8% [at 23.6 µM] (inactive)
CCCCOC(=O)CC,Potency,[1],inactive
same,Potency,[2],inactive
same,Potency,[3],inactive
same,Potency,[4],inactive
same,Potency,[5],inactive
same,Potency,[6],inactive
NC[C@H]1O[C@H](O[C@H]2[C@H](O[C@@H]3O[C@H](CO)[C@@H](O)[C@H]3O)C(O)[C@H](N)C[C@@H]2N)[C@H](N)[C@@H](O)[C@@H]1O (stereo partly drawn),"activity change, negative = cytotoxicity",[1],22.9% [at 8.39 µM] (inactive)
same,caspase activation,[2],-1.04% [at 8.39 µM] (inactive)
same,"activity change, negative = cytotoxicity",[3],6.09% [at 8.39 µM] (inactive)
same,caspase-3/7 activation,[4],-0.0652% [at 8.39 µM] (inactive)
same,"activity change, negative = cytotoxicity",[5],8% [at 8.39 µM] (inactive)
same,"activity change, negative = inhibition",[6],-0.538% [at 10.5 µM] (inactive)
c1ccc(SSc2ccccc2)cc1,Potency,[1],inactive
same,Potency,[2],inactive
same,Potency,[4],inactive
same,Potency,[5],inactive
CCCCCCCCCCCCOC(=O)c1ccc(O)cc1,Potency,[1],inactive
same,Potency,[2],54.9 µM (active)
same,Potency,[4],61.6 µM (active)
same,Potency,[9],27.5 µM (active)
same,Potency,[6],11.3 µM (active)
COc1cc(C)ccc1O,Potency,[1],inactive
same,Potency,[2],inactive
same,Potency,[3],inactive
same,Potency,[4],inactive
same,Potency,[9],inactive
same,Potency,[6],inactive
CC1=Nc2ccccc2C1(C)C,Potency,[1],inactive
same,Potency,[2],inactive
same,Potency,[3],inactive
same,Potency,[4],inactive
same,Potency,[5],inactive
same,Potency,[6],71.1 µM (active)
OC1CCCc2ccccc21 (stereo not drawn),Potency,[1],inactive
same,Potency,[2],inactive
same,Potency,[3],inactive
same,Potency,[4],inactive
same,Potency,[5],inactive
same,Potency,[6],inactive
Cc1cc(=O)oc2cc(O)cc(O)c12,Potency,[1],inactive
same,Potency,[2],inactive
same,Potency,[4],inactive
same,Potency,[9],61.3 µM (active)
same,Potency,[6],inactive
S=C([S-])NCCNC(=S)[S-].S=C([S-])NCCNC(=S)[S-].[Mn+2].[Zn+2],Potency,[1],inactive
same,Potency,[2],inactive
same,Potency,[4],inactive
same,Potency,[5],inactive
same,Potency,[9],5.31 µM (active)
CCCC(=O)OCOC(=O)C1=C(C)NC(C)=C(C(=O)OC)C1c1cccc(Cl)c1Cl (stereo not drawn),Potency,[1],inactive
same,Potency,[2],inactive
same,Potency,[3],inactive
same,Potency,[4],inactive
same,Potency,[5],inactive
same,Potency,[6],inactive
CC(=O)[C@H]1CC[C@H]2[C@@H]3CCC4=CC(=O)CC[C@]4(C)[C@H]3CC[C@]12C,Potency,[1],inactive
same,Potency,[2],inactive
same,Potency,[3],54.2 µM (active) and 48.6 µM (active)
same,Potency,[4],inactive
same,Potency,[5],inactive
same,Potency,[6],15.8 µM (active) and 39.9 µM (active)
CCO[Si](OCC)(OCC)OCC,Potency,[1],inactive
same,Potency,[2],inactive
same,Potency,[3],inactive
same,Potency,[4],inactive
same,Potency,[5],inactive
same,Potency,[6],inactive
Cc1c(C)c([N+](=O)[O-])c(C(C)(C)C)c([N+](=O)[O-])c1C,Potency,[1],inactive
same,Potency,[2],inactive
same,Potency,[3],inactive
same,Potency,[4],inactive
same,Potency,[5],inactive
same,Potency,[6],inactive
O=S(=O)(O)c1ccc(Nc2nc(Nc3ccc(/C=C/c4ccc(Nc5nc(Nc6ccc(S(=O)(=O)O)cc6)nc(N(CCO)CCO)n5)cc4S(=O)(=O)O)c(S(=O)(=O)O)c3)nc(N(CCO)CCO)n2)cc1,Potency,[1],inactive
same,Potency,[2],inactive
same,Potency,[3],inactive
same,Potency,[4],inactive
same,Potency,[5],inactive
same,Potency,[6],inactive
O=S(=O)(O)c1ccc(N=Nc2c(O)ccc3ccccc23)cc1,Potency,[1],27.3 µM (active)
same,Potency,[2],inactive
same,Potency,[3],30.6 µM (active)
same,Potency,[4],inactive
same,Potency,[5],30.6 µM (active)
same,Potency,[6],35.6 µM (active)
CCCCOC(=O)CO,Potency,[1],inactive
same,Potency,[2],inactive
same,Potency,[3],inactive
same,Potency,[4],inactive
same,Potency,[5],inactive
same,Potency,[6],inactive
C/C=C/C=C/COC(=O)C(C)C,Potency,[1],68.6 µM (active)
same,Potency,[2],inactive
same,Potency,[3],54.5 µM (active)
same,Potency,[4],inactive
same,Potency,[9],43.3 µM (active)
same,Potency,[6],inactive
CC(=O)CC(=O)Nc1ccc(S(=O)(=O)O)cc1,Potency,[1],inactive
same,Potency,[2],inactive
same,Potency,[3],inactive
same,Potency,[4],inactive
same,Potency,[5],inactive
same,Potency,[6],inactive
C=Cc1cccc(C)c1,Potency,[1],inactive
same,Potency,[2],inactive
same,Potency,[3],60.5 µM (active) and inactive
same,Potency,[4],inactive
same,Potency,[5],inactive
same,Potency,[6],39.5 µM (active) and inactive
Nc1nc(-c2ccccc2)cs1,Potency,[1],inactive
same,Potency,[3],inactive
same,Potency,[4],inactive
same,Potency,[5],inactive
same,Potency,[9],27.2 µM (active)
same,Potency,[6],12.6 µM (active)
